PubChem BioAssay AID1159580 (chemical genetic matrix, 2015)
Screen size: about 5,500 compounds; about 2,000 (36%) were called active. Roughly 18% stayed inconclusive and do not appear here. Cut-off read from the data, not from the text of the source: active = normalized growth mostly below about 0.91 (no sharp cut-off); inconclusive = no clear call, values can overlap the other calls; inactive = mostly above about 0.92. This is one part of the list.

Assay: chemical genetic growth profiling, strain panel (AID 1159580);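 note: tested at 20 µM; growth read once vehicle control cultures reached saturation at 30 °C; 1 = growth at the plate median or of vehicle wells; lower values mean less growth of the strain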
Settings: growth OD

Measured: normalized growth

CN1CCN(C(c2ccccc2)c2ccccc2)CC1
inactive: S. cerevisiae deletion strains, locus YJR075W, strain HOC1, hits give low values 1 | S. cerevisiae deletion strains, locus YKL009W, strain mrt4, hits give low values 0.963 | S. cerevisiae deletion strains, locus YKL068W, hits give low values 0.977 | S. cerevisiae deletion strains, locus YKL085W, strain MDH1 (second series), hits give low values 0.973 | S. cerevisiae deletion strains, locus YKL085W, strain MDH1, hits give low values 0.973 | S. cerevisiae deletion strains, locus YKL160W, strain elf1, hits give low values 0.965 | S. cerevisiae deletion strains, locus YKL190W, strain CNB1, hits give low values 0.974 | S. cerevisiae deletion strains, locus YKR001C, strain vps1, hits give low values 0.974 | S. cerevisiae deletion strains, locus YKR026C, strain gcn3, hits give low values 0.992 | S. cerevisiae deletion strains, locus YKR091W, strain srl3, hits give low values 0.98 | S. cerevisiae deletion strains, locus YLL001W, strain dnm1, hits give low values 0.996 | S. cerevisiae deletion strains, locus YLL026W, hits give low values 0.999 | S. cerevisiae deletion strains, locus YLL041C, strain sdh2, hits give low values 0.971 | S. cerevisiae deletion strains, locus YLR027C, strain aat2, hits give low values 0.985 | S. cerevisiae deletion strains, locus YLR039C, strain RIC1, hits give low values 1 | S. cerevisiae deletion strains, locus YLR058C, strain SHM2, hits give low values 0.999 | S. cerevisiae deletion strains, locus YLR102C, strain apc9, hits give low values 0.967 | S. cerevisiae deletion strains, locus YLR113W, strain HOG1, hits give low values 0.994 | S. cerevisiae deletion strains, locus YLR221C, strain rsa3, hits give low values 1.02 | S. cerevisiae deletion strains, locus YLR258W, strain gsy2, hits give low values 0.978 | S. cerevisiae deletion strains, locus YLR262C, strain YPT6 (second series), hits give low values 1 | S. cerevisiae deletion strains, locus YLR262C, strain YPT6, hits give low values 1.03 | S. cerevisiae deletion strains, locus YLR268W, strain sec22, hits give low values 0.965 | S. cerevisiae deletion strains, locus YLR320W, strain mms22, hits give low values 0.992 | S. cerevisiae deletion strains, locus YLR330W, strain CHS5, hits give low values 0.989 | S. cerevisiae deletion strains, locus YLR342W, strain FKS1 (second series), hits give low values 1.03 | S. cerevisiae deletion strains, locus YLR342W, strain FKS1, hits give low values 0.991 | S. cerevisiae deletion strains, locus YLR357W, strain rsc2, hits give low values 0.948 | S. cerevisiae deletion strains, locus YLR370C, strain arc18, hits give low values 0.989 | S. cerevisiae deletion strains, locus YLR371W, strain rom2, hits give low values 0.974 | S. cerevisiae deletion strains, locus YLR384C, strain iki3, hits give low values 0.965 | S. cerevisiae deletion strains, locus YLR418C, strain cdc73, hits give low values 0.934 | S. cerevisiae deletion strains, locus YML016C, strain PPZ1, hits give low values 1 | S. cerevisiae deletion strains, locus YML032C, strain rad52, hits give low values 0.959 | S. cerevisiae deletion strains, locus YML120C, strain ndi1, hits give low values 0.99 | S. cerevisiae deletion strains, locus YML124C, strain tub3, hits give low values 0.968 | S. cerevisiae deletion strains, locus YMR058W, strain fet3, hits give low values 1.01 | S. cerevisiae deletion strains, locus YMR078C, strain ctf18, hits give low values 0.973 | S. cerevisiae deletion strains, locus YMR125W, strain sto1, hits give low values 0.95 | S. cerevisiae deletion strains, locus YMR129W, hits give low values 0.996 | S. cerevisiae deletion strains, locus YMR205C, strain PFK2, hits give low values 0.963 | S. cerevisiae deletion strains, locus YMR223W, strain ubp8, hits give low values 0.991 | S. cerevisiae deletion strains, locus YMR231W, strain pep5, hits give low values 0.994 | S. cerevisiae deletion strains, locus YMR263W, strain SAP30, hits give low values 0.997 | S. cerevisiae deletion strains, locus YMR307W, strain GAS1, hits give low values 1.02 | S. cerevisiae deletion strains, locus YNL067W, strain RPL9B, hits give low values 0.996 | S. cerevisiae deletion strains, locus YNL071W, strain lat1, hits give low values 0.984 | S. cerevisiae deletion strains, locus YNL128W, strain TEP1, hits give low values 0.991 | S. cerevisiae deletion strains, locus YNL153C, strain GIM3, hits give low values 1 | S. cerevisiae deletion strains, locus YNL183C, strain NPR1, hits give low values 0.937 | S. cerevisiae deletion strains, locus YNL209W, strain ssb2, hits give low values 0.978 | S. cerevisiae deletion strains, locus YNL233W, strain BNI4, hits give low values 1 | S. cerevisiae deletion strains, locus YNL248C, strain rpa49, hits give low values 0.932 | S. cerevisiae deletion strains, locus YNL250W, strain rad50, hits give low values 0.987 | S. cerevisiae deletion strains, locus YNL271C, strain bni1, hits give low values 0.974 | S. cerevisiae deletion strains, locus YNL298W, strain CLA4, hits give low values 0.975 | S. cerevisiae deletion strains, locus YNL307C, strain MCK1, hits give low values 0.962 | S. cerevisiae deletion strains, locus YNL322C, strain KRE1 (second series), hits give low values 0.978 | S. cerevisiae deletion strains, locus YNL322C, strain KRE1, hits give low values 0.991 | S. cerevisiae deletion strains, locus YNR049C, strain mso1, hits give low values 0.99 | S. cerevisiae deletion strains, locus YNR052C, strain pop2, hits give low values 0.953 | S. cerevisiae deletion strains, locus YOL006C, strain TOP1, hits give low values 0.929 | S. cerevisiae deletion strains, locus YOL012C, strain htz1 1.39 | S. cerevisiae deletion strains, locus YOL147C, strain pex11, hits give low values 0.978 | S. cerevisiae deletion strains, locus YOR001W, strain rrp6, hits give low values 0.993 | S. cerevisiae deletion strains, locus YOR061W, strain CKA2, hits give low values 1 | S. cerevisiae deletion strains, locus YOR069W, strain VPS5, hits give low values 0.998 | S. cerevisiae deletion strains, locus YOR070C, strain gyp1, hits give low values 0.979 | S. cerevisiae deletion strains, locus YOR080W, strain dia2, hits give low values 0.986 | S. cerevisiae deletion strains, locus YOR083W, strain WHI5, hits give low values 0.948 | S. cerevisiae deletion strains, locus YOR106W, strain vam3, hits give low values 0.995 | S. cerevisiae deletion strains, locus YOR136W, strain idh2, hits give low values 0.971 | S. cerevisiae deletion strains, locus YOR144C, strain elg1, hits give low values 0.96 | S. cerevisiae deletion strains, locus YOR184W, strain ser1, hits give low values 0.994 | S. cerevisiae deletion strains, locus YOR231W, strain MKK1, hits give low values 0.987 | S. cerevisiae deletion strains, locus YOR265W, strain rbl2, hits give low values 0.98 | S. cerevisiae deletion strains, locus YOR270C, strain vph1, hits give low values 0.914 | S. cerevisiae deletion strains, locus YOR290C, strain snf2, hits give low values 0.974 | S. cerevisiae deletion strains, locus YOR316C, strain cot1, hits give low values 0.958 | S. cerevisiae deletion strains, locus YPL051W, strain arl3, hits give low values 0.979 | S. cerevisiae deletion strains, locus YPL055C, strain LGE1, hits give low values 0.975 | S. cerevisiae deletion strains, locus YPL078C, strain atp4, hits give low values 0.974 | S. cerevisiae deletion strains, locus YPL106C, strain sse1, hits give low values 0.949 | S. cerevisiae deletion strains, locus YPL240C, strain hsp82, hits give low values 1.01 | S. cerevisiae deletion strains, locus YPL241C, strain CIN2, hits give low values 0.994 | S. cerevisiae deletion strains, locus YPL256C, strain CLN2, hits give low values 0.995 | S. cerevisiae deletion strains, locus YPR119W, strain clb2, hits give low values 0.977 | S. cerevisiae deletion strains, locus YPR141C, strain kar3, hits give low values 0.954 | S. cerevisiae deletion strains, locus YPR163C, strain tif3, hits give low values 0.971 | S. cerevisiae deletion strains, locus YPR167C, strain met16, hits give low values 0.958 | S. cerevisiae deletion strains, strain wtn01, hits give low values 0.979 | S. cerevisiae strains, strain wild type, hits give low values 1.01
